According to PubChem BioAssay (NCI):
About 83,000 compounds went through this panel and 20% of them were active in at least one assay; those are over-represented in the sample as a whole.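 Negative percent growth values reflect cell death: -40 means 40% of the cells present at the start died, and -100 means all died.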 Values without a mark were called inactive. Active and inactive are the calls of the source. The calls were made as follows: active = growth percent below 10; inactive = the rest.

What follows are compounds tested on SW-620 colon (assay: NCI-60 one-dose screen, 48 h (100 = growth as untreated, 0 = no growth, -100 = all killed)). Conditions: 10 µM unless noted.

Compound | growth
COc1c(B(O)O)cccc1-c1nc2ccc3[nH]ncc3c2c2c1C1CCC2C1 (stereo unspecified) | 34.3%
O=C(Nc1ccc(Cl)cc1F)c1cc(F)ccc1O | 9.96% (active)
O=c1oc2ccc(I)cc2c(=O)n1-c1ccc(I)cc1F | 8.02% (active)
NCCNc1nc2ccc(F)cc2c2c(=O)c3cc(F)ccc3sc12 | -73.5% (active)
O=C(Nc1ccc(Br)cc1F)c1cc(F)ccc1O | 10.2%
Cc1ccc(Nc2nc(N)c3ccccc3n2)cc1Cl | 67.7%
O=C1c2cc(I)ccc2Oc2cc([N+](=O)[O-])ccc2N1c1ccc(Cl)cc1F | 82.5%
CC1=C(C(=O)OCC2CCN(C(=O)OC(C)(C)C)CC2)[C@H](c2cccc(Br)c2)C2=C(CC(C)(C)CC2=O)N1 | 28.2%
O=C(c1ccccc1)N(C(=S)NCCc1ccc(Cl)cc1)c1ccc(Cl)cc1 | 62.8%
C#CCn1cc(C=C2C(=O)NC(=O)NC2=O)c2cc(Cl)ccc21 | 97.7%
O=c1oc2ccc(Br)cc2c(=O)n1-c1ccc(F)cc1F | 16.3%
O=C(Nc1ccc(Br)cc1F)c1cc(I)ccc1O | 14.1%
O=c1oc2ccc(Cl)cc2c(=O)n1-c1cc(C(F)(F)F)cc(C(F)(F)F)c1 | 6.78% (active)
O=c1oc2ccc(Br)cc2c(=O)n1-c1ccc(I)cc1F | 10%
O=c1oc2ccc(-c3ccc(F)cc3F)cc2c(=O)n1-c1cccc(C(F)(F)F)c1 | 12.6%
O=c1oc2ccc(F)cc2c(=O)n1-c1ccc(Br)cc1F | 10.2%
